According to PubChem BioAssay AID1159580 (chemical genetic matrix, 2015):
Values joined by “and” are separate entries in the source; they are usually repeats but may differ in a detail not shown here. Equal values may be shown once. Hit rate of the full screen: of about 5,500 compounds, about 2,000 (36%) were called active. Not shown: some 18% with an inconclusive outcome. Cut-off read from the data, not from the text of the source: active = normalized growth mostly below about 0.91 (no sharp cut-off); inconclusive = no clear call, values can overlap the other calls; inactive = mostly above about 0.92. The list shows a part of the results.

Assay: chemical genetic growth profiling, strain panel (AID 1159580);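 note: tested at 20 µM; growth read once vehicle control cultures reached saturation at 30 °C; 1 = growth at the plate median or of vehicle wells; lower values mean less growth of the strain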
Conditions: S. cerevisiae deletion strains, growth OD

Measured: normalized growth

COC1(C)CCC2OC2(C)CCC2C1CC2(C)C (centres undefined)
inactive: locus YAL013W, strain DEP1, stronger effect = lower value 1 | locus YAL021C, strain ccr4, stronger effect = lower value 1 | locus YAL026C, strain drs2, stronger effect = lower value 1.03 | locus YAL030W, strain snc1, stronger effect = lower value 1.01 | locus YBL061C, strain skt5, stronger effect = lower value 1.01 | locus YBR009C, strain hhf1, stronger effect = lower value 0.991 | locus YBR021W, strain FUR4, stronger effect = lower value 1.02 | locus YBR023C, strain chs3, stronger effect = lower value 1 | locus YBR171W, strain sec66, stronger effect = lower value 1.02 | locus YBR229C, strain ROT2, stronger effect = lower value 1.01 | locus YBR231C, strain swc5, stronger effect = lower value 1.02 | locus YBR279W, strain paf1, stronger effect = lower value 0.998 | locus YCL011C, strain gbp2, stronger effect = lower value 1.01 | locus YCL016C, strain dcc1, stronger effect = lower value 1 | locus YCL029C, strain bik1, stronger effect = lower value 0.998 | locus YCL061C, strain MRC1, stronger effect = lower value 1 | locus YCL069W, strain vba3, stronger effect = lower value 1.02 | locus YCR088W, strain abp1, stronger effect = lower value 1.01 | locus YDL005C, strain med2, stronger effect = lower value 1.01 | locus YDL035C, strain GPR1, stronger effect = lower value 1.01 | locus YDL040C, strain nat1, stronger effect = lower value 1.01 | locus YDL074C, strain BRE1, stronger effect = lower value 1.01 | locus YDL101C, strain DUN1, stronger effect = lower value 1.02 | locus YDL134C, strain PPH21, stronger effect = lower value 1.04 | locus YDL185W, strain tfp1, stronger effect = lower value 1.01 | locus YDL192W, strain arf1, stronger effect = lower value 0.99 | locus YDR001C, strain nth1, stronger effect = lower value 1.01 | locus YDR069C, strain doa4, stronger effect = lower value 1.01 | locus YDR101C, strain arx1, stronger effect = lower value 0.993 | locus YDR137W, strain rgp1, stronger effect = lower value 1 | locus YDR150W, strain NUM1, stronger effect = lower value 0.98 | locus YDR159W, strain sac3, stronger effect = lower value 0.997 | locus YDR162C, strain NBP2, stronger effect = lower value 0.995 | locus YDR195W, strain ref2 1.02 | locus YDR297W, strain sur2, stronger effect = lower value 0.997 | locus YDR318W, strain mcm21, stronger effect = lower value 1.01 | locus YDR334W, strain swr1, stronger effect = lower value 1.02 | locus YDR335W, strain msn5, stronger effect = lower value 1.02 | locus YDR388W, stronger effect = lower value 1.01 | locus YDR392W, strain spt3, stronger effect = lower value 0.818 | locus YDR502C, strain sam2, stronger effect = lower value 1.04 | locus YEL003W, strain gim4, stronger effect = lower value 1.01 | locus YEL037C, strain rad23, stronger effect = lower value 1.01 | locus YEL061C, strain CIN8 (second series), stronger effect = lower value 1.02 | locus YER015W, strain faa2, stronger effect = lower value 1 | locus YER016W, strain bim1, stronger effect = lower value 1.01 | locus YER110C, stronger effect = lower value 1.02 | locus YER111C, strain swi4, stronger effect = lower value 1 | locus YER155C, strain BEM2 (second series), stronger effect = lower value 0.995 | locus YER155C, strain BEM2, stronger effect = lower value 0.996 | locus YER167W, strain BCK2, stronger effect = lower value 0.997 | locus YFR010W, strain ubp6, stronger effect = lower value 1.03 | locus YGL078C, strain dbp3, stronger effect = lower value 1.05 | locus YGL086W, strain mad1, stronger effect = lower value 1 | locus YGL167C, strain pmr1, stronger effect = lower value 1.01 | locus YGL173C, strain kem1, stronger effect = lower value 1.01 | locus YGL227W, strain vid30, stronger effect = lower value 1.01 | locus YGL240W, strain doc1, stronger effect = lower value 1 | locus YGL248W, strain PDE1, stronger effect = lower value 1.05 | locus YGL253W, strain hxk2, stronger effect = lower value 1.01 | locus YGR078C, strain PAC10, stronger effect = lower value 1.05 | locus YGR135W, strain pre9, stronger effect = lower value 1.06 | locus YGR252W, strain gcn5, stronger effect = lower value 1.03 | locus YHR013C, strain ard1, stronger effect = lower value 1.03 | locus YHR027C, strain rpn1, stronger effect = lower value 1.02 | locus YHR030C, strain SLT2, stronger effect = lower value 1.01 | locus YHR079C, strain IRE1 (second series), stronger effect = lower value 1 | locus YHR079C, strain IRE1, stronger effect = lower value 1.04 | locus YHR094C, strain hxt1, stronger effect = lower value 1.01 | locus YHR129C, strain ARP1, stronger effect = lower value 1.01 | locus YHR142W, strain chs7, stronger effect = lower value 1.03 | locus YHR200W, strain rpn10, stronger effect = lower value 1.02 | locus YIL066C, strain RNR3, stronger effect = lower value 1 | locus YIL073C, strain SPO22, stronger effect = lower value 1.06 | locus YIL125W, strain kgd1, stronger effect = lower value 0.981 | locus YIR030C, strain dcg1, stronger effect = lower value 0.999 | locus YJL092W, strain hpr5, stronger effect = lower value 1.01 | locus YJL095W, strain BCK1 (second series), stronger effect = lower value 1.01 | locus YJL095W, strain BCK1, stronger effect = lower value 1.11 and 1.04 | locus YJL115W, strain asf1, stronger effect = lower value 1.01 | locus YJL129C, strain trk1, stronger effect = lower value 1.01 | locus YJL134W, strain LCB3, stronger effect = lower value 1.01 | locus YJL154C, strain vps35, stronger effect = lower value 1.02 | locus YJL164C, strain tpk1, stronger effect = lower value 1.01 | locus YJL166W, strain qcr8, stronger effect = lower value 1.02 | locus YJL168C, strain set2, stronger effect = lower value 0.988 | locus YJL187C, strain SWE1 (second series), stronger effect = lower value 1.05 | locus YJL187C, strain SWE1, stronger effect = lower value 1 | locus YJR043C, strain POL32, stronger effect = lower value 0.99 | locus YJR066W, strain TOR1, stronger effect = lower value 0.962 | locus YKL009W, strain mrt4, stronger effect = lower value 1.04 | locus YKL068W, stronger effect = lower value 1 | locus YKL085W, strain MDH1 (second series), stronger effect = lower value 1 | locus YKL085W, strain MDH1, stronger effect = lower value 1 | locus YKL160W, strain elf1, stronger effect = lower value 1 | locus YKL190W, strain CNB1, stronger effect = lower value 1 | locus YKR001C, strain vps1, stronger effect = lower value 1.02 | locus YKR026C, strain gcn3, stronger effect = lower value 1.01 | locus YKR091W, strain srl3, stronger effect = lower value 1.01 | locus YLL001W, strain dnm1, stronger effect = lower value 0.989 | locus YLL026W, stronger effect = lower value 0.991 | locus YLL041C, strain sdh2, stronger effect = lower value 1.02 | locus YLR027C, strain aat2, stronger effect = lower value 0.993 | locus YLR039C, strain RIC1, stronger effect = lower value 1.06 | locus YLR058C, strain SHM2, stronger effect = lower value 1.03 | locus YLR102C, strain apc9, stronger effect = lower value 0.997 | locus YLR113W, strain HOG1, stronger effect = lower value 1.03 | locus YLR221C, strain rsa3, stronger effect = lower value 1.01 | locus YLR258W, strain gsy2, stronger effect = lower value 1.01 | locus YLR262C, strain YPT6 (second series), stronger effect = lower value 0.979 | locus YLR262C, strain YPT6, stronger effect = lower value 1.07 | locus YLR268W, strain sec22, stronger effect = lower value 0.983 | locus YLR320W, strain mms22, stronger effect = lower value 1 | locus YLR342W, strain FKS1, stronger effect = lower value 1 | locus YLR357W, strain rsc2, stronger effect = lower value 1.02 | locus YLR370C, strain arc18, stronger effect = lower value 1 | locus YLR371W, strain rom2, stronger effect = lower value 1.01 | locus YLR384C, strain iki3, stronger effect = lower value 1 | locus YLR418C, strain cdc73, stronger effect = lower value 1.04 | locus YML016C, strain PPZ1, stronger effect = lower value 1.02 | locus YML032C, strain rad52, stronger effect = lower value 1 | locus YML120C, strain ndi1, stronger effect = lower value 1.01 | locus YML124C, strain tub3, stronger effect = lower value 1 | locus YMR058W, strain fet3, stronger effect = lower value 1.01 | locus YMR078C, strain ctf18, stronger effect = lower value 1.01 | locus YMR125W, strain sto1, stronger effect = lower value 0.997 | locus YMR129W, stronger effect = lower value 1.01 | locus YMR205C, strain PFK2, stronger effect = lower value 0.981 | locus YMR223W, strain ubp8, stronger effect = lower value 1.01 | locus YMR231W, strain pep5, stronger effect = lower value 1 | locus YMR307W, strain GAS1, stronger effect = lower value 1.02 | locus YNL067W, strain RPL9B, stronger effect = lower value 1.04 | locus YNL071W, strain lat1, stronger effect = lower value 1.01 | locus YNL153C, strain GIM3, stronger effect = lower value 1.04 | locus YNL183C, strain NPR1, stronger effect = lower value 0.972 | locus YNL209W, strain ssb2, stronger effect = lower value 1.01 | locus YNL233W, strain BNI4, stronger effect = lower value 1.06 | locus YNL248C, strain rpa49, stronger effect = lower value 1.02 | locus YNL250W, strain rad50, stronger effect = lower value 1.03 | locus YNL271C, strain bni1, stronger effect = lower value 1.01 | locus YNL298W, strain CLA4, stronger effect = lower value 1.02 | locus YNL307C, strain MCK1, stronger effect = lower value 1.01 | locus YNL322C, strain KRE1 (second series), stronger effect = lower value 1.01 | locus YNR049C, strain mso1, stronger effect = lower value 1.01 | locus YNR052C, strain pop2, stronger effect = lower value 1.03 | locus YOL012C, strain htz1 1.84 | locus YOL147C, strain pex11, stronger effect = lower value 1.01 | locus YOR001W, strain rrp6, stronger effect = lower value 1.02 | locus YOR061W, strain CKA2, stronger effect = lower value 1.01 | locus YOR069W, strain VPS5, stronger effect = lower value 1.01 | locus YOR070C, strain gyp1, stronger effect = lower value 1.02 | locus YOR080W, strain dia2, stronger effect = lower value 1 | locus YOR083W, strain WHI5, stronger effect = lower value 0.996 | locus YOR106W, strain vam3, stronger effect = lower value 1.01 | locus YOR136W, strain idh2, stronger effect = lower value 1.01 | locus YOR144C, strain elg1, stronger effect = lower value 0.994 | locus YOR184W, strain ser1, stronger effect = lower value 0.976 | locus YOR231W, strain MKK1, stronger effect = lower value 1.07 | locus YOR265W, strain rbl2, stronger effect = lower value 1.02 | locus YOR270C, strain vph1, stronger effect = lower value 1.15 | locus YOR290C, strain snf2, stronger effect = lower value 1.02 | locus YOR316C, strain cot1, stronger effect = lower value 1.01 | locus YPL051W, strain arl3, stronger effect = lower value 0.976 | locus YPL055C, strain LGE1, stronger effect = lower value 1 | locus YPL078C, strain atp4, stronger effect = lower value 1.01 | locus YPL106C, strain sse1, stronger effect = lower value 1.01 | locus YPL240C, strain hsp82, stronger effect = lower value 1.01 | locus YPL241C, strain CIN2, stronger effect = lower value 0.993 | locus YPL256C, strain CLN2, stronger effect = lower value 1.03 | locus YPR119W, strain clb2, stronger effect = lower value 1 | locus YPR141C, strain kar3, stronger effect = lower value 1.02 | locus YPR163C, strain tif3, stronger effect = lower value 1 | locus YPR167C, strain met16, stronger effect = lower value 1.01 | strain wtn01, stronger effect = lower value 0.986
